Test results: PubChem BioAssay (EPA / NIEHS)
Records with an inconclusive call do not appear. The source holds several records for some structures; these can differ, active in one and inactive in another. The source made the active and inactive calls. The calls were made as follows, unless noted: active = hit-call score of the fitted dose curve at least 0.9, where 1 is the maximum; inactive = score below 0.9.

What follows are molecules tested against human Thyroid Receptor alpha (THRa1), THRA (gene 7067) (UniProt P10827) (assay: ATG_THRa1_TRANS: Attagene TRANS-FACTORIAL HepG2 Assay for human Thyroid Receptor alpha (THRa1) (AID 2283014; active = hit-call score of the fitted dose curve at least 0.9, where 1 is the maximum)). Conditions: not given.
How it was run: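 HepG2 cells transiently transfected with chimeric NR-Gal4 and GAL4-UAS reporter units, dosed 24 h. Reporter mRNA quantified by RT-PCR, fluorescent labeling, HpaI digestion and capillary electrophoresis; gain-of-signal fit versus DMSO.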

human Thyroid Receptor alpha (THRa1), THRA (gene 7067), sequence (P10827 whole entry, looked up, the tested form may be a part): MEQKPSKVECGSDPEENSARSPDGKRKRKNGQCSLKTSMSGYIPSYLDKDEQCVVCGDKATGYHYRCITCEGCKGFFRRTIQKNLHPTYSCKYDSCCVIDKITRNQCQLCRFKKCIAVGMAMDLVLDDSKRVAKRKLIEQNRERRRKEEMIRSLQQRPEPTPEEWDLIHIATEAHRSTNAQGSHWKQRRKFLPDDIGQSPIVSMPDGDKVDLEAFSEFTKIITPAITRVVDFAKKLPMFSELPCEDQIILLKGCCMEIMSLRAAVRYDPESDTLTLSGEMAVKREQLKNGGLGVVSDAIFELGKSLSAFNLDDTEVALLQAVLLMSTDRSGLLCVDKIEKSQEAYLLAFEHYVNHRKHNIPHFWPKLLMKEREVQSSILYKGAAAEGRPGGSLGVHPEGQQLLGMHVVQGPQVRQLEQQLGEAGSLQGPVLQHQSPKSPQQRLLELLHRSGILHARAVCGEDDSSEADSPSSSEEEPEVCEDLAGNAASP

SMILES	outcome
CCNc1nc(NC(C)(C)C)nc(OC)n1	inactive
CCCCC(CC)COC(=O)/C=C/c1ccc(OC)cc1 (stereo unspecified)	inactive
Cc1ccc([N+](=O)[O-])cc1N	inactive
c1ccc2sc(SSN3CCOCC3)nc2c1	inactive
CC=C(C)C=CC=C(C)C	inactive
Oc1c(Cl)cc(Cl)c(Cl)c1Cl	inactive
Oc1ccccc1Cc1ccccc1O	inactive
CC(CCC(=O)O)(c1ccc(O)cc1)c1ccc(O)cc1	inactive
Oc1ccc(/C=C/c2cc(O)cc(O)c2)cc1	inactive
C=C(C)C(=O)OCCCCCCCCCCCC	inactive
CC1=NN(c2ccc(S(=O)(=O)O)cc2)C(=O)C1N=Nc1ccccc1 (stereo unspecified)	inactive
CC=CC(=O)OCC(C)C	inactive
C=CC(=O)OCCCCCCOC(=O)C=C	inactive
CC(Cl)COP(=O)(OCC(C)Cl)OCC(C)Cl (stereo unspecified)	inactive
CC(=O)OC1CCCCC1C(C)(C)C (stereo unspecified)	inactive
C=CC(=O)OCC(C)OCC(C)OCC(C)OC(=O)C=C (stereo unspecified)	inactive
CCCCCCC=O	inactive

What follows are molecules tested on E-selectin (Homo sapiens) (UniProt P16581) (assay: BSK_3C_Eselectin: BioMAP Diversity Plus: 3C Assay for Eselectin Biomarker Activity (AID 2283015;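 as to outcome: cell surface E-selectin protein quantified by ELISA 24 h after dosing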)). Conditions: primary human endothelial cells (HUVEC); actives raise or lower the signal.
How it was run: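 Primary human umbilical vein endothelial cells (3C system), read 24 h after compound addition; E-selectin measured by ELISA. Bidirectional curve fitting against DMSO baseline; cytotoxicity by parallel SRB total-protein staining.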

E-selectin (Homo sapiens), sequence (P16581 whole entry, looked up): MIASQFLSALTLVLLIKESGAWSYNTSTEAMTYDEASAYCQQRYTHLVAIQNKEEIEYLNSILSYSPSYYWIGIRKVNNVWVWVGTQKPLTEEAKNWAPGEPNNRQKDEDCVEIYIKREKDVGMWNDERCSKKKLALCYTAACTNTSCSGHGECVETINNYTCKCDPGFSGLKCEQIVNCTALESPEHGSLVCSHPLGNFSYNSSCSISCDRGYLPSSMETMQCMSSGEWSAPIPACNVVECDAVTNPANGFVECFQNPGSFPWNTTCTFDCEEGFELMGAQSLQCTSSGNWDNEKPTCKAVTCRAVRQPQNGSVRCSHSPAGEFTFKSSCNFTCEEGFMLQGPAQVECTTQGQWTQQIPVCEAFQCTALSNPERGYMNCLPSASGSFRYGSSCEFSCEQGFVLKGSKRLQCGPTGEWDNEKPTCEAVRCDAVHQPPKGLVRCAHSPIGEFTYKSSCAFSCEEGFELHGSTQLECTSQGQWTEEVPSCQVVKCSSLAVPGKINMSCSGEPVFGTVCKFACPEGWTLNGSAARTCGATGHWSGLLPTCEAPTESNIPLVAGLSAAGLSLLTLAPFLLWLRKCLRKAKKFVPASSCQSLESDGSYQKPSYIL

SMILES	outcome	AC50
CCNc1nc(NC(C)(C)C)nc(OC)n1	inactive	
CC=C(C)C(C)=O	inactive	
O=C1CCCCCCCCCCC1	inactive	
Cc1ccc([N+](=O)[O-])cc1N	inactive	
CC/C=C\C/C=C\C/C=C\CCCCCCCC(=O)OC		19.2 µM (active)
CCOC(=O)C1=NOC(c2ccccc2)(c2ccccc2)C1	inactive	
CCN1CN(CC)CN(CC)C1	inactive	
c1ccc2sc(SSN3CCOCC3)nc2c1		11.8 µM (active)
C[N+](C)(C)CCCNS(=O)(=O)C(F)(F)C(F)(F)C(F)(F)C(F)(F)C(F)(F)C(F)(F)C(F)(F)C(F)(F)F	inactive	
CC=C(C)C=CC=C(C)C		20 µM (active)
Oc1c(Cl)cc(Cl)c(Cl)c1Cl		27.7 µM (active)
Nc1cccc(N)n1	inactive	
C1CNCCN1	inactive	
C=CC(=O)NC(C)(C)C	inactive	
C=CC(=O)OCCCCCCCC(C)C		20 µM (active)
O=C(O)C(F)(F)C(F)(F)C(F)(F)C(F)(F)C(=O)O	inactive	

SMILES	outcome	AC50
Oc1ccccc1Cc1ccccc1O	inactive	
CC1=CC=C(C(C)C)CC1	inactive	
C=CC(=O)NCOCCCC	inactive	
CC(CCC(=O)O)(c1ccc(O)cc1)c1ccc(O)cc1	inactive	
Oc1ccc(/C=C/c2cc(O)cc(O)c2)cc1	inactive	
CCCC(C)C(=O)OCC (stereo unspecified)	inactive	
CCCCCCCCC(CO)CCCCCC (stereo unspecified)	inactive	
C=C(C)C(=O)OCCCCCCCCCCCC	inactive	
O=C(Oc1ccccc1)c1ccccc1C(=O)Oc1ccccc1	inactive	
CCCCCCCO	inactive	
CCCCCC1=CCCC1=O	inactive	
C=CC(=O)OCCCCCCOC(=O)C=C		6.59 µM (active)
CC(Cl)COP(=O)(OCC(C)Cl)OCC(C)Cl (stereo unspecified)	inactive	
CCC1(C)C(=O)N(Cl)C(=O)N1Cl (stereo unspecified)	inactive	
C=CC(=O)OCC(C)OCC(C)OCC(C)OC(=O)C=C (stereo unspecified)		11 µM (active)
CCCCCCC=O	inactive	

The molecules below were run on Interleukin-1 alpha (IL1a), IL1A (gene 3552) (assay: BSK_BE3C_IL1a: BioMAP Diversity Plus: BE3C Assay for Interleukin-1 alpha (IL1a) Biomarker Activity (AID 2283016)). Conditions: primary human bronchial epithelial cells; actives raise or lower the signal.
How it was run: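 Measured in human lung primary bronchial epithelial cells: IL-1a by ELISA at 24 h after dosing, with bidirectional fitting against DMSO.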

SMILES	outcome	AC50
CCNc1nc(NC(C)(C)C)nc(OC)n1	inactive	
CC=C(C)C(C)=O	inactive	
O=C1CCCCCCCCCCC1	inactive	
Cc1ccc([N+](=O)[O-])cc1N	inactive	
CC/C=C\C/C=C\C/C=C\CCCCCCCC(=O)OC		16.2 µM (active)
CCOC(=O)C1=NOC(c2ccccc2)(c2ccccc2)C1		0.129 µM (active)
CCN1CN(CC)CN(CC)C1	inactive	
c1ccc2sc(SSN3CCOCC3)nc2c1	inactive	
C[N+](C)(C)CCCNS(=O)(=O)C(F)(F)C(F)(F)C(F)(F)C(F)(F)C(F)(F)C(F)(F)C(F)(F)C(F)(F)F	inactive	14.3 µM (active)
CC=C(C)C=CC=C(C)C	inactive	
Oc1c(Cl)cc(Cl)c(Cl)c1Cl		29.2 µM (active)
Nc1cccc(N)n1	inactive	
C1CNCCN1	inactive	
C=CC(=O)NC(C)(C)C	inactive	
C=CC(=O)OCCCCCCCC(C)C		0.719 µM (active)
O=C(O)C(F)(F)C(F)(F)C(F)(F)C(F)(F)C(=O)O	inactive	

SMILES	outcome	AC50
Oc1ccccc1Cc1ccccc1O	inactive	
CC1=CC=C(C(C)C)CC1	inactive	
C=CC(=O)NCOCCCC	inactive	
CC(CCC(=O)O)(c1ccc(O)cc1)c1ccc(O)cc1	inactive	
Oc1ccc(/C=C/c2cc(O)cc(O)c2)cc1		10.1 µM (active)
CCCC(C)C(=O)OCC (stereo unspecified)	inactive	
CCCCCCCCC(CO)CCCCCC (stereo unspecified)	inactive	
C=C(C)C(=O)OCCCCCCCCCCCC	inactive	
O=C(Oc1ccccc1)c1ccccc1C(=O)Oc1ccccc1	inactive	
CCCCCCCO	inactive	
CCCCCC1=CCCC1=O	inactive	
C=CC(=O)OCCCCCCOC(=O)C=C		10 µM (active)
CC(Cl)COP(=O)(OCC(C)Cl)OCC(C)Cl (stereo unspecified)	inactive	
CCC1(C)C(=O)N(Cl)C(=O)N1Cl (stereo unspecified)	inactive	
C=CC(=O)OCC(C)OCC(C)OCC(C)OC(=O)C=C (stereo unspecified)		21.5 µM (active)
CCCCCCC=O	inactive	

These molecules were tested on Monocyte Chemoattractant Protein-1 (MCP1), CCL2 (gene 6347) (assay: BSK_3C_MCP1: BioMAP Diversity Plus: 3C Assay for Monocyte Chemoattractant Protein-1 (MCP1) Biomarker Activity (AID 2283017)). Conditions: primary human endothelial cells (HUVEC); actives raise or lower the signal.
How it was run: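 Human umbilical vein endothelial cells (3C system) exposed to chemicals for 24 h; MCP-1 quantified by ELISA against the DMSO baseline with bidirectional fitting, and parallel SRB staining used to assess cytotoxicity.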

SMILES	outcome	AC50
CCNc1nc(NC(C)(C)C)nc(OC)n1	inactive	
CC=C(C)C(C)=O	inactive	
O=C1CCCCCCCCCCC1	inactive	
Cc1ccc([N+](=O)[O-])cc1N	inactive	
CC/C=C\C/C=C\C/C=C\CCCCCCCC(=O)OC		31.7 µM (active)
CCOC(=O)C1=NOC(c2ccccc2)(c2ccccc2)C1	inactive	
CCN1CN(CC)CN(CC)C1	inactive	
c1ccc2sc(SSN3CCOCC3)nc2c1		14.2 µM (active)
C[N+](C)(C)CCCNS(=O)(=O)C(F)(F)C(F)(F)C(F)(F)C(F)(F)C(F)(F)C(F)(F)C(F)(F)C(F)(F)F	inactive	30 µM (active)
CC=C(C)C=CC=C(C)C	inactive	
Oc1c(Cl)cc(Cl)c(Cl)c1Cl		30.7 µM (active)
Nc1cccc(N)n1	inactive	
C1CNCCN1	inactive	
C=CC(=O)NC(C)(C)C	inactive	
C=CC(=O)OCCCCCCCC(C)C	inactive	
O=C(O)C(F)(F)C(F)(F)C(F)(F)C(F)(F)C(=O)O	inactive	

SMILES	outcome	AC50
Oc1ccccc1Cc1ccccc1O	inactive	1.72 µM (active)
CC1=CC=C(C(C)C)CC1	inactive	
C=CC(=O)NCOCCCC	inactive	
CC(CCC(=O)O)(c1ccc(O)cc1)c1ccc(O)cc1	inactive	
Oc1ccc(/C=C/c2cc(O)cc(O)c2)cc1		20 µM (active)
CCCC(C)C(=O)OCC (stereo unspecified)	inactive	
CCCCCCCCC(CO)CCCCCC (stereo unspecified)		5.93 µM (active)
C=C(C)C(=O)OCCCCCCCCCCCC	inactive	
O=C(Oc1ccccc1)c1ccccc1C(=O)Oc1ccccc1	inactive	
CCCCCCCO	inactive	
CCCCCC1=CCCC1=O	inactive	
C=CC(=O)OCCCCCCOC(=O)C=C		20 µM (active)
CC(Cl)COP(=O)(OCC(C)Cl)OCC(C)Cl (stereo unspecified)	inactive	
CCC1(C)C(=O)N(Cl)C(=O)N1Cl (stereo unspecified)	inactive	
C=CC(=O)OCC(C)OCC(C)OCC(C)OC(=O)C=C (stereo unspecified)		28.9 µM (active)
CCCCCCC=O	inactive	
